From the supplement of paper PMC10338343
± gives the standard deviation.

Legend:
[1] = test system: MILI (PIWIL2) piRISC loaded with piRNA #1 (26 nt); test: pre-steady-state target cleavage rate (min^-1); guide: piRNA #1 5'p-UGAGGUAGUAGGUUGUAUAGUAUCCA; higher = faster piRNA-guided slicing of the target; settings: auxiliary factor: 500 nM mouse GTSF1;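 note: 1 nM active piRISC with 0.1 nM target library at 33 °C single turnover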
Procedure, shortened: (§1)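 In this Cleave-'n-Seq assay, uncleaved targets were sequenced and normalised to depth and to weakly complementary targets. They came from a transcribed, DNA-blocked target RNA library […] mixed with 1 nM active affinity-purified piRISC carrying one synthetic guide, with or without 500 nM GTSF1 partner protein, in HEPES–potassium acetate buffer at 33 °C for 0–8 or 0–960 min. After three trials were pooled and k3 was capped at 0.0001 min^-1, the pre-steady-state cleavage rate was obtained from a burst-and-steady-state fit.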

[2] = test system: EfPiwi piRISC loaded with piRNA #1 (26 nt); test: pre-steady-state target cleavage rate (min^-1); auxiliary factor: 500 nM Ephydatia muelleri Gtsf1; guide: piRNA #1 5'p-UGAGGUAGUAGGUUGUAUAGUAUCCA; MIWI and MILI are mouse PIWI proteins and EfPiwi is from a freshwater sponge; tags in brackets are library labels; higher = faster piRNA-guided slicing of the target
Procedure, shortened: as §1

| Sequence | pre-steady-state target cleavage rate [1] | pre-steady-state target cleavage rate [2] |
| --- | --- | --- |
| GGAGACCUAUCCUAUACAACCUACUACCUCA | 0.106 ± 0.011 | 0.0903 ± 0.032 |
| GGAGACCAUACUAUACAACCUCCUACCUCA | 0.0492 ± 0.0088 | 0.00434 ± 0.0015 |
| GGAGACCUUUGAAUACAACCUACUACCUCA | 0.00751 ± 0.0038 | 0.00525 ± 0.0038 |
| GGAGACCAUAGUAAACAACCUACUACCUCA | 0.0682 ± 0.009 | 0.00482 ± 0.0034 |
| GGAGUGGAUACUAUAGAACGUACUACCUCA | 0.0156 ± 0.0021 | 0.00156 ± 0.0015 |
| GGAGUGGAUACUAUACAACCUACUACGUGA | 0.0157 ± 0.0044 | 0.00378 ± 0.0015 |
| GGAGUGGAUACUAUACAAACUACUACCUCA | 0.195 ± 0.015 | 0.0127 ± 0.0051 |
| GGAGUGGAUACUUAUACAACCUACUACCUCA | 0.133 ± 0.0093 | 0.093 ± 0.034 |
| GGAGACCAUACUAUACAAACCUACUACCUCA | 0.0045 ± 0.003 | 0.00703 ± 0.0028 |
| GGAGACCUUAGCUAUACAACCUACUACCUCA | 0.112 ± 0.015 | 0.0684 ± 0.027 |
| GGAGUGGAUACAAUACAACCAACUACCUCA | 0.00919 ± 0.0019 | 0.00289 ± 0.0015 |
| GGAGUGGAUACUAUACAACCAACUACCACA | 0.00424 ± 0.0025 | 0.00391 ± 0.0018 |
| GGAGACCUAACUUUACAACCUACUACCUCA | 0.109 ± 0.025 | 0.00631 ± 0.0034 |
| GGAGAGGAAACAAUACAACCUACUACCUCA | 0.186 ± 0.018 | 0.00675 ± 0.004 |
| GGAGACCAUACUAUACAACGUACUUCCUCA | 0.0304 ± 0.0072 | 0.00544 ± 0.0032 |
| GGAGUGGAUACUAACAACCUACUACCUCA | 0.183 ± 0.011 | 0.00566 ± 0.0038 |
| GGAGAGGAUGCUAUACAACCUACUACCUCA | 0.151 ± 0.018 | 0.00971 ± 0.006 |
| GGAGACCAUACUAUAGAACCUACUACGUCA | 0.0697 ± 0.013 | 0.00374 ± 0.0034 |
| GGAGAGGAUUGAAUACAACCUACUACCUCA | 0.0664 ± 0.0088 | 0.00721 ± 0.0044 |
| GGAGACCUUACUAUACAAGCUACUACCUCA | 0.225 ± 0.015 | 0.00386 ± 0.002 |
| GGAGAGGAUACUAAACAACCAACUACCUCA | 0.00772 ± 0.0023 | 0.00246 ± 0.0017 |
| GGAGACCUAACUAUACAACCUACUACCUCA [g2:g21:cont:t1A] | 0.148 ± 0.032 | 0.013 ± 0.0043 |
| GGAGUGGUUACUAUACAUCCUACUACCUCA | 0.295 ± 0.014 | 0.00608 ± 0.0026 |
| GGAGACCUUACUAUCACAACCUACUACCUCA | 0.143 ± 0.016 | 0.00983 ± 0.0039 |
| GGAGACGAUACUAUACAACCUACUAGCCUCA | 0.159 ± 0.021 | 0.00485 ± 0.002 |
| GGAGACCAUACUAUACAACCUACUACCCCA | 0.156 ± 0.024 | 0.00577 ± 0.0028 |
| GGAGAGGAUACUAUACAACCUACCUACCUCA | 0.142 ± 0.013 | 0.00412 ± 0.0014 |

| Sequence | pre-steady-state target cleavage rate [1] | pre-steady-state target cleavage rate [2] |
| --- | --- | --- |
| GGAGACGAUACUAUACUAGCUACUACCUCA | 0.198 ± 0.011 | 0.00469 ± 0.0025 |
| GGAGACCUAACUAUACAACCUACUAGCUCA | 0.0915 ± 0.027 | 0.00459 ± 0.0036 |
| GGAGAGGAUACUAUACAUGCUACUACCUCA | 0.0905 ± 0.01 | 0.0065 ± 0.0032 |
| GGAGAGGAUACUAUACUACGUACUACCUCA | 0.0192 ± 0.0028 | 0.00407 ± 0.0022 |
| GGAGACGAUACUUACAACCUACUACCUCA | 0.114 ± 0.01 | 0.00671 ± 0.0036 |
| GGAGACCAAACUAUACUACCUACUACCUCA | 0.119 ± 0.022 | 0.00362 ± 0.0032 |
| GGAGUGGAUACUAUACCACCUACUACCUCA | 0.188 ± 0.012 | 0.0104 ± 0.004 |
| GGAGAGGAUACUAUACAUCCUACUUCCUCA | 0.0107 ± 0.0033 | 0.00317 ± 0.0017 |
| GGAGACCUUACUAUACAUCCUACUACCUCA | 0.292 ± 0.024 | 0.00607 ± 0.0029 |
| GGAGACCUUACUAUACAACCUACUAGGAGA [g6:g22:cont:t1A] | 0.00747 ± 0.0032 | 0.00279 ± 0.0024 |
| GGAGACCUUGACUAUACAACCUACUACCUCA | 0.163 ± 0.022 | 0.00922 ± 0.0051 |
| GGAGACGAUACAAUACAACCUACAACCUCA | 0.152 ± 0.018 | 0.00274 ± 0.0027 |
| GGAGACCAUACUAUACAACCUACUUCGUCA | 0.112 ± 0.029 | 0.00491 ± 0.0039 |
| GGAGACCCUACUAUACAACCUACUACCUCA | 0.207 ± 0.021 | 0.153 ± 0.051 |
| GGAGUGGAUACUAUACAACCUAUACCUCA | 0.0048 ± 0.002 | 0.00334 ± 0.0019 |
| GGAGACCAAACUAUACAACCUACAACCUCA | 0.12 ± 0.035 | 0.008 ± 0.0041 |
| GGAGACGAUUCUAUACAACCUACUACCUCA | 0.209 ± 0.013 | 0.0774 ± 0.03 |
| GGAGACCUAUCUAUACAACCUACUACCAGA | 0.104 ± 0.016 | 0.00327 ± 0.0026 |
| GGAGACGAUACUAUACGACCUACUACCUCA | 0.0963 ± 0.012 | 0.0807 ± 0.028 |
| GGAGAGGAUACUUUACAACCUAGUACCUCA | 0.0146 ± 0.0048 | 0.00261 ± 0.0016 |
| GGAGACGAUUCAAUACAACCUACUACCUCA | 0.104 ± 0.012 | 0.0447 ± 0.018 |
| GGAGACCUAACUAUACAACCUACUACGAGA | 0.0403 ± 0.019 | 0.00515 ± 0.0032 |
| GGAGACCAGUACUAUACAACCUACUACCUCA | 0.177 ± 0.021 | 0.0152 ± 0.0063 |
| GGAGUGGAUACUAUACAACCUUCUACCUCA | 0.00895 ± 0.002 | 0.0116 ± 0.0048 |
| GGAGUGGAUACUACUACAACCUACUACCUCA | 0.193 ± 0.012 | 0.114 ± 0.038 |
| GGAGACCUUACUAUACAACCUCCUACCUCA | 0.0597 ± 0.01 | 0.00545 ± 0.003 |
| GGAGACCUUACUAUACAACCUACUACGUGA | 0.137 ± 0.024 | 0.00535 ± 0.0036 |
